Consider three compounds from PubChem BioAssay AID1117353 (Cheminformatics & Chemogenomics Research Group (CCRG), …, 2015).

Each structure is given as a SMILES string. The source made the active and inactive calls. Rule as the data show it: active = inhibition above about 50%; inactive = the rest.

Sequence of Vascular endothelial growth factor receptor 2 (Homo sapiens) (P35968 whole entry, looked up): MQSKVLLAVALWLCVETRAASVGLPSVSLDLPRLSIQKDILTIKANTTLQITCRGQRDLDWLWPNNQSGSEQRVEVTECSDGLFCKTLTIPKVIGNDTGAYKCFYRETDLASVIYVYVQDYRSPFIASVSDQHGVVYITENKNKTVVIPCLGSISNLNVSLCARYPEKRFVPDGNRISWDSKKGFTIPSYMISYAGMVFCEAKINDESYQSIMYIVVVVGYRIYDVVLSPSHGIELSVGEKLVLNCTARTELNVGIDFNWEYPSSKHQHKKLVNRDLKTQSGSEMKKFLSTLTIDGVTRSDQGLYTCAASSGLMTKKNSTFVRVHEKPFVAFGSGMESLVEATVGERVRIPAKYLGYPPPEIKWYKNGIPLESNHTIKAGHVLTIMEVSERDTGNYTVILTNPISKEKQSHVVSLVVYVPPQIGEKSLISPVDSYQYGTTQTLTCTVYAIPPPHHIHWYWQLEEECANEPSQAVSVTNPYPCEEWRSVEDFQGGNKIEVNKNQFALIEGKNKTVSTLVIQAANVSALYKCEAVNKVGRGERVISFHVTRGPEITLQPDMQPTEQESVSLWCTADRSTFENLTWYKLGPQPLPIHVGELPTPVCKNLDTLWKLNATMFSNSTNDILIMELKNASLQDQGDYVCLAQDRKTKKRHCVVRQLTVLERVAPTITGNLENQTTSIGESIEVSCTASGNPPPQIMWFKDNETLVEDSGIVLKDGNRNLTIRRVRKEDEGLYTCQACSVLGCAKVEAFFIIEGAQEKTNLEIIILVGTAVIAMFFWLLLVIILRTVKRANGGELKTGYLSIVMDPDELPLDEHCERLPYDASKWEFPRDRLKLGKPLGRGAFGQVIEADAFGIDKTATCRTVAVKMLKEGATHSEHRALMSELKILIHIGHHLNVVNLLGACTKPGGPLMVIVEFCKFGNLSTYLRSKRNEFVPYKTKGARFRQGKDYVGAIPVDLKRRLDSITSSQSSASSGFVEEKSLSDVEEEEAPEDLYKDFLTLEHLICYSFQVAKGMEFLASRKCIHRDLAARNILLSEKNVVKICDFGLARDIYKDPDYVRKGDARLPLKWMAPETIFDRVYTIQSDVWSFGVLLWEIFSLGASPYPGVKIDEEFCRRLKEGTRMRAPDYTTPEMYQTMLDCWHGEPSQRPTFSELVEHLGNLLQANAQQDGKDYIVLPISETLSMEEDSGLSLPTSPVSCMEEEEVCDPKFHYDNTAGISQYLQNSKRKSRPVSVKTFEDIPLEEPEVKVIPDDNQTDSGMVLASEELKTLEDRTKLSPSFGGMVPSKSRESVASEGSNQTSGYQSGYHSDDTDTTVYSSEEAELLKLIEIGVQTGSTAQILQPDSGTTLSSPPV

The assay addresses Vascular endothelial growth factor receptor 2 (Homo sapiens) (UniProt P35968). Briefly: VEGFR2 inhibitors, primary assay, biochemical, Homo sapiens, LANCE Ultra TR-FRET, NPC library (AID 1117353). The note with it: LANCE Ultra TR-FRET kinase assay; series mostly up to 20 µM. (TR-FRET usually uses a lanthanide donor and a delayed reading to cut background.)
Take `O=C(CCl)c1ccc(Cl)cc1Cl`: the result was inactive.

Regarding `C=C(C)[C@H]1Cc2c(ccc3c2O[C@@H]2COc4cc(OC)c(OC)cc4[C@@H]2C3=O)O1`, the result was inactive.

In the case of `Cc1ccc([N+](=O)[O-])[c]2c1[O][Hg]2`, the result was inactive.
